Only some compounds are listed: those with a hit (about 2.4% of all), similar ones and a draw of the others.
D2 ag-1 = Beta-Arrestin HTS for Positive Allosteric Modulators of the Human D2 Dopamine Receptor: Agonists; activation, % (concentration not given with the values); AID 624465, 2012; D(2) dopamine receptor (Homo sapiens), P14416; DiscoveRx PathHunter D2 beta-arrestin, luminescence, 90 min; 100% = 57 uM dopamine signal; actives 0.084% (n = 360,000); in the data active = activation above about 40%
Target sequence (P14416 whole entry, looked up): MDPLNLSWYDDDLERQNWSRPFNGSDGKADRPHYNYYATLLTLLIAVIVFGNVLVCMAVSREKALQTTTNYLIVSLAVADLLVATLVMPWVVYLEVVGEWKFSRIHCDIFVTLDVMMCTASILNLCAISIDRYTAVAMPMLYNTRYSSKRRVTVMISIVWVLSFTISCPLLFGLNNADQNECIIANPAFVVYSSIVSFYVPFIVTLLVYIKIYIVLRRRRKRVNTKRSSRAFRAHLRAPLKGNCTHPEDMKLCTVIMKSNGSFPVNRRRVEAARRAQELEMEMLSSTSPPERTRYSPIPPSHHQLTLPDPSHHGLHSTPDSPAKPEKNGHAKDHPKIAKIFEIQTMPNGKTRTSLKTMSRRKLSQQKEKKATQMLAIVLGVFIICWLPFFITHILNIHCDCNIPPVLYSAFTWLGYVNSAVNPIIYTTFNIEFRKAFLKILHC
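Agonist mode: compounds alone added to overnight-plated D2 PathHunter cells for 90 min at 37 C, with 57 uM final dopamine (EC100) defining full response. Beta-arrestin recruitment detected by chemiluminescent reagent, read after 1 h at ambient temperature.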
D2 PAM-1 = HTS Assay for Positive Allosteric Modulators of the Human D2 Dopamine Receptor: Primary Screen for Potentiators. D(2) dopamine receptor (Homo sapiens), P14416. HEK293 T-REx D2, calcium flux, EC20 dopamine potentiation. potentiation, % at 10 µM. actives 0.34% (n = 340,000);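 active = potentiation over 3 SD above the plate norm, cut at about 30% in these data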
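Potentiation of an EC20 dopamine calcium response measured kinetically over 180 s, after a preceding 180 s compound-only read flagging agonists. Cells: inducible Hek293 Trex D2 line, 4000/well, cultured overnight at 30 C before dye loading.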
D2 ag-2 = HTS Assay for Allosteric Agonists of the Human D2 Dopamine Receptor: Primary Screen for Agonists | actives 0.53% (n = 340,000) | activation, % at 2 µM | AID 485358, 2010 | HEK293 T-REx D2 cells, calcium flux agonist mode | D(2) dopamine receptor (Homo sapiens), P14416;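 active = activation over 3 SD above normal in the single-dose calcium agonist read, cut at about 30% in these data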
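Calcium-flux readout, 1 cycle/sec over 180 s following compound pin transfer, in inducible HEK293 Trex D2 cells (force-coupled); dopamine controls included. Positive calcium responses during this window marked compounds as potential agonists.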
D2 antagonist = HTS Assay for Allosteric Antagonists of the Human D2 Dopamine Receptor: Primary Screen for Antagonists; D(2) dopamine receptor (Homo sapiens), P14416; HEK293 TREx D2 cells, calcium flux, dopamine EC80; inhibition, % at 10 µM; actives 2% (n = 340,000); in the data active = inhibition above about 30%; inactive = below that, where a call was filed
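Calcium mobilization kinetics were recorded at 1 s intervals in tetracycline-induced HEK293 T-REx D2 cells, first for 180 s after compound addition and then 180 s after EC80 dopamine.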
D2 PAM-2 = Beta-Arrestin HTS for Positive Allosteric Modulators of the Human D2 Dopamine Receptor: Potentiators; DiscoveRx D2 beta-arrestin cells, luminescence, 90 min; 100% = 57 uM dopamine signal; actives 0.23% (n = 360,000); D(2) dopamine receptor (Homo sapiens), P14416; potentiation, % (test concentration not listed); in the data active = potentiation above about 50%
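PathHunter beta-arrestin assay in DiscoveRx D2 cells. Compounds were added with an EC20 of dopamine (50 nM final) for 90 min at 37 deg C. Luminescence was read 1 h after detection reagent, with 57 uM dopamine as the EC100 control.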
Numbers stand for hits; - = inactive; ? = inconclusive; . = no result given.

SMILES	D2 ag-1	D2 PAM-1	D2 ag-2	D2 antagonist	D2 PAM-2
CC(C)(C)OC(=O)NC1CC2CCCC(C1)N2Cc1ccccc1 (centres undefined)	-	-	-	60	-
CS(=O)(=O)c1ccc2nc(NC(=O)c3cc([N+](=O)[O-])cc([N+](=O)[O-])c3)sc2c1	?	-	-	-	99
COc1ccc(C2c3c(n(C)c4ccccc34)C(=O)N2CC(=O)Nc2cccc(Cl)c2)cc1 (centres undefined)	.	-	-	.	.
CCOC(=O)CNC(=O)Cn1cnc2c(nnn2-c2ccccc2)c1=O	-	-	-	-	-
COCCCNC(=O)c1ccc(Cn2c(=O)c3cccn3c3cccnc32)cc1	.	-	-	.	.
CC(C)(C)CC(=O)Nc1nnc(CCc2ccccc2)s1	-	-	-	-	-
Cc1ccc(O)c(NC(=O)CSc2n[nH]c(C)c2[N+](=O)[O-])c1	-	.	.	.	-
Cc1ccc(OCCCCN2CCc3ccccc3C2)c(C)c1	-	-	-	75.9	-
c1ccc2c(c1)CCN(CCCNc1nc3ccccc3n3cnnc13)C2	-	-	-	69.9	-
COCCn1nnnc1SCC(=O)N1CCCCC1	-	-	-	34.2	-
COc1cc(NC(C)=O)c2ncccc2c1NC(C)=O	-	-	-	36.7	-
O=C(CSc1nc2ccccc2nc1Cc1ccccc1)N1CCc2ccccc21	.	-	-	.	.
COc1ccccc1CNC(=O)Cc1c(C)c2c(cc(C)c3c(C)coc32)oc1=O	.	-	-	.	.
COc1ccc(N2CCN(C(=O)c3cc4c(=O)n(Cc5cccs5)ccc4nc3C)CC2)cc1	.	-	-	.	.
CCc1nnc(NC(=O)c2nc(SCc3ccc(F)cc3)ncc2Cl)s1	.	-	-	.	.
COc1ccc(Cl)cc1C(=O)NCCN(C)C	-	-	-	33	-
CCn1c(CN2CCCCC2)nc2cc(NC(=O)COc3ccccc3C(C)(C)C)ccc21	.	-	-	.	.
CCOC(=O)c1ccccc1NC(=O)CSc1nccn1C	-	53	-	-	-
Cc1oc2ccc(O)c(CN3CCOCC3)c2c1C(=O)Nc1ccc(C(C)C)cc1	.	-	-	.	.
COc1ccccc1NC(=S)NC(=O)Cc1ccc(Cl)cc1	-	-	-	52.3	-
CC(C)(C)OC(=O)N1CCC(c2c(C(=O)N3CCN(c4ccccn4)CC3)cnn2-c2cccc(F)c2)CC1	.	-	-	.	.
C=CCc1cc(Cl)ccc1OCCN(C)C	-	-	-	53	-
O=C1OC(N2CCN(C(=O)C3CCCO3)CC2)c2ccccc21 (centres undefined)	-	-	-	-	55.0
Cc1ccccc1C(=O)NNC(=S)NC(=O)c1ccc(Cl)cc1Cl	-	-	46	31	-
COc1cccc(NC(=O)/C=C/c2ccc([N+](=O)[O-])cc2)c1	-	-	-	45	-
SMILES	D2 ag-1	D2 PAM-1	D2 ag-2	D2 antagonist	D2 PAM-2
O=c1c2c3c(sc2nc2n1CCCCC2)CCCCC3	.	-	-	57	.
COc1ccc2[nH]c3c(c2c1)CCN1C(=O)N([C@@H](C)C(=O)NC2CC2)C(=O)[C@]31C	-	-	30.4	-	-
CCOC(=O)C1=C(CN2CCN(c3cc(C)ccc3C)CC2)NC(=O)NC1c1ccc(Cl)cc1 (centres undefined)	.	-	-	.	.
O=C(CSc1nnc(-c2ccccc2)n1CC1CCCO1)N1CCCC1 (centres undefined)	-	32	-	-	-
CC(=O)N1c2ccc(S(=O)(=O)NCC3CCC(C(=O)Nc4cccc(F)c4)CC3)cc2CC1C (centres undefined)	.	-	-	.	.
COc1cc(NC(=O)C2CCC(CNc3c(N4CCC(C)CC4)c(=O)c3=O)CC2)cc(OC)c1 (centres undefined)	-	30	-	-	-
Cc1noc(/C=C/c2ccccc2F)c1S(=O)(=O)N1CCC(C(=O)N2CCOc3ccccc32)CC1	.	-	-	.	.
O=C(N/N=C/c1ccc(N2CCCC2)c([N+](=O)[O-])c1)c1cccnc1	-	-	-	41	-
COc1ccc2oc(C)c(C(=O)NN)c2c1	-	-	-	-	-
Cc1ccc(OCCCCN2CCC(C)CC2)c(Br)c1	-	-	-	107.2	-
Cn1c2c(c(=O)n(C)c1=O)C1(C(=O)Nc3ccccc31)C(C#N)=C(N)O2 (centres undefined)	-	.	.	.	54
Cc1cc(C)n(-c2ccc(C(=O)N3CC(C)OC(C)C3)cc2)n1 (centres undefined)	-	-	-	34	-
CCc1ccccc1NC(=O)Nc1nnc(N(C)Cc2ccccc2)s1	.	-	-	.	.
CCOc1ccccc1N1CCN(Cc2ccc(OC)c(OC)c2OC)CC1	-	-	-	-	-
CC(CCc1ccccc1)NC(=O)COC(=O)c1ccc([N+](=O)[O-])cc1 (centres undefined)	-	37.5	-	-	-
CCN(Cc1nc(-c2cccc(C)c2)no1)S(=O)(=O)c1ccc(C)cc1	.	-	-	.	.
Cc1cc(Cl)ccc1OCC(=O)N1CCC(c2nc3ccccc3o2)CC1	.	-	-	.	.
CC(C)N1CCc2c(sc(N)c2C#N)C1	-	-	-	-	-
O=C1CC(c2nnc(Cc3ccccc3Cl)o2)CN1c1ccccc1 (centres undefined)	.	-	.	.	.
Cc1nc2nc(NCc3ccc(Cl)cc3)[nH]n2c(=O)c1Cc1ccccc1	.	-	-	.	.
O=C(CCN=C1NS(=O)(=O)c2ccccc21)Nc1ccc(Cl)cc1F	-	-	-	40	-
Cc1cccc(-c2noc(-c3ccc(NCc4cccnc4)c([N+](=O)[O-])c3)n2)c1	.	-	-	.	.
COc1ccc(C(O)(CCC(C)C)C(CN2CCOCC2)c2ccc(Cl)cc2)cc1 (centres undefined)	-	41	-	-	-
COc1ccc(Oc2coc3cc(OC(=O)c4cccs4)ccc3c2=O)cc1	-	36.6	-	-	-
COc1ccc(Cl)cc1NC(=O)CN(C)C(=O)c1cc2c(s1)CCCC2	-	-	-	46	-
c1ccc(CCCCNCC2COc3ccccc3O2)cc1 (centres undefined)	-	-	-	96	-
O=C1COc2ccc(C(=O)COC(=O)c3ccc([N+](=O)[O-])cc3Cl)cc2N1	?	-	-	-	51.2
C/C=C/C(=O)OCC(=O)Nc1cccc(Br)c1	-	-	-	-	-
Cc1ccc(CSCCNC(=O)C2CCN(S(=O)(=O)Cc3ccccc3)CC2)cc1	.	-	-	.	.
Cc1nn2c(=O)cc(CSc3nc4ccccc4[nH]3)nc2s1	-	-	-	39	-
